AMA1-RON2 inh: qHTS for Inhibitors of AMA1-RON; Towards Development of Antimalarial Drug Lead: Primary Screen; AlphaScreen AMA1-biotinylated RON2 peptide binding; Potency, µM (top dose mostly 58.2 µM), for the others: at the top dose activity change, negative = inhibition, most hits filed as inhibitors; 360,000 compounds, 0.2% hits;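 note: 0% = vehicle wells and -100% = peptide control; nearly all actives have a fitted effect of over 45% in size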
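AMA1 (3D7) with his tag at 25 nM final met compounds first, then biotinylated RON2 peptide at 25 nM; detection used donor plus acceptor beads, 10 µg/mL apiece, read by AlphaScreen after 30 min at room temperature.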
AmpC detergent: qHTS Inhibitors of AmpC Beta-Lactamase (assay with detergent); 370,000 compounds, 0.041% hits; AmpC hydrolysis of nitrocefin, absorbance 480 nm, 0.01% Triton; Potency, µM (doses to about 114 µM), inactives show at the top dose activity change, negative = inhibition, most hits filed as inhibitors; P00811;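 note: 0% = no-compound wells and -100% = no-enzyme wells; nearly all actives have a fitted effect of over 25% in size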
Target sequence (P00811 whole entry, looked up): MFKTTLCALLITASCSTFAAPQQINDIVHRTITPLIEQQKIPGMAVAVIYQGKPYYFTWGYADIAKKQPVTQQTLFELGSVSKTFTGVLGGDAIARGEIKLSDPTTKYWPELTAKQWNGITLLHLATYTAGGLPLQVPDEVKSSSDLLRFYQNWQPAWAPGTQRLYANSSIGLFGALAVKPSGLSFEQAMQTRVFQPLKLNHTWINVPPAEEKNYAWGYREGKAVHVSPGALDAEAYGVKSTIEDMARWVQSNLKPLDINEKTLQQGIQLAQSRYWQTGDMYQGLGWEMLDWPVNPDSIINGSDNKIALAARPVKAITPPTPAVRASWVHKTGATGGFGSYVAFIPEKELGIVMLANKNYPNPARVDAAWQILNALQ
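AmpC (5.3 nM in the dispensed reagent) in 20 mM phosphate pH 7.0 with 0.01% (detergent screen) or 0.0001% Triton X-100 was preincubated with compounds for 15 min at room temperature. Nitrocefin was then added from an 800 uM solution, and hydrolysis was followed at 480 nm.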
AmpC inh no detg: qHTS Inhibitors of AmpC Beta-Lactamase (assay without detergent); AmpC nitrocefin hydrolysis, absorbance 480 nm, 0.0001% Triton; Potency, µM (series often up to 57.1 µM), without a hit: at the top dose activity change, negative = inhibition, actives largely listed as inhibitors; 330,000 compounds, 0.52% hits; AID 485341, 2010;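 note: plate controls were no compound for no effect and no enzyme for full effect; nearly all actives have a fitted effect of over 20% in size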
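20 mM phosphate pH 7.0 + 0.01% (detergent screen) or 0.0001% Triton X-100; 5.3 nM AmpC reagent; cpd preinc 15 min RT; nitrocefin (800 uM stock) to start; A480 q20 s × 4 min; Activity was normalised to no-enzyme and no-compound control wells.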
Sm TGR inh: qHTS Assay for the Inhibitors of Schistosoma Mansoni Peroxiredoxins; Schistosoma mansoni thioredoxin glutathione reductase (TGR), Q962Y6; purified TGR, DTNB reduction, TNB absorbance 405 nm; Potency, µM (top dose mostly 114 µM), for inactives: top-dose activity change, negative = inhibition, usual class: inhibitors; 360,000 compounds, 3% hits; AID 485364, 2010; note: nearly all actives have a fitted effect of over 60% in size
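First, TGR (20 nM dispensed) and NADPH were mixed with compound. Second, a 15 min room-temperature incubation followed. Third, further NADPH and then DTNB were added to start the reaction. Finally, TNB absorbance was monitored kinetically.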
RE007 growth inh: qHTS Assay for Inhibitors of the HIV-1 protein Vpr. S. pombe RE007 Vpr strain, BacTiter-Glo ATP luminescence, 24 h. Potency, µM (highest dose often 92.2 µM), without a hit: top-dose activity change, negative = less growth, hits mostly inhibitors. 360,000 compounds, 0.21% hits; active = well fitted falling curve with a large enough effect; inconclusive = small, poorly fitted or top-dose-only effect; inactive = no such curve, though single readings can be large or run the other way; note: nearly all actives have a fitted effect of over 50% in size
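Fission yeast RE007 carrying one integrated HIV-1 vpr copy, seeded at OD 0.01 in PMG+AL medium with 23 nL pinned compound. Grown 24 h at 30 degrees; viability read by BacTiter-Glo luminescence after 5 min.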
The depositor's hits bear a star; ? = inconclusive; nt = not tested or not shown; [ ] = another dose, or the depositor's remark. Most compounds without a hit are left out; they make up all but 3.2% or so of the library. Unless noted, calls come from the whole dose curve; as a rule, active = well fitted curve in the direction sought with a large enough effect; inconclusive = small, poorly fitted or top-dose-only effect, or another doubt; inactive = no such curve, though single readings can be large; an effect the other way counts as inactive or inconclusive. Unless noted, % is set by controls: 0 for no effect and ±100 for the full control effect; potency is the fitted concentration of half-maximal effect.

SMILES | AMA1-RON2 inh | AmpC detergent | AmpC inh no detg | Sm TGR inh | RE007 growth inh
Oc1ccc(CNc2cccc(C(F)(F)F)c2)c2cccnc12 | nt | ? | -27% | 0.32µM* | nt
CCOC(=O)N1CCC(NC(=O)c2ccc3snnc3c2)CC1 | 26% | ? | 45µM* | -5% | -7%
CN(C)c1cc2c(c(N(C)C)c1)C(=O)c1ccccc1C2=O | 18µM* | 0% | 24% | 7% | -26%
O=C(O)c1ccc(NC(=O)c2cc(S(=O)(=O)N3CCCCC3)c(Cl)cc2Cl)cc1 | nt | 1% | nt | 3% | nt
Cc1ccccc1CN1CCCN(CC(=O)Nc2ccc(F)cc2)S1(=O)=O | nt | 18% | nt | 3% | nt
CCCOc1ccc(C(=O)Nc2cc(-c3nc4ccccc4[nH]3)ccc2C)cc1 | nt | 12% | nt | 7% | nt
COc1ccccc1NC(=O)C1=C(C)Nc2nc(SCc3ccccc3)nn2C1c1ccccn1 (stereo unspecified) | nt | -6% | nt | -3% | nt
CCn1cc(Br)c(C(=O)N2CCN(c3ccccc3)CC2)n1 | -6% | -7% | nt | -9% | -2%
COc1ccc(CN2CCCN(CC(=O)Nc3cc(C)ccc3C)S2(=O)=O)cc1 | nt | 19% | nt | -2% | nt
CCSc1ncc(Cl)c(C(=O)Nc2ccc(S(=O)(=O)N3CCCCC3CC)cc2)n1 (stereo unspecified) | nt | 21% | nt | 5% | nt
O=C(NC1CCCCC1)c1c[nH]c2ccc(S(=O)(=O)Nc3ccccc3F)cc2c1=O | nt | 1% | nt | 22% | nt
Oc1ccc(NCc2cccc(OCc3ccccc3)c2)cc1 | 36% | 8% | -27% | 13µM* | -25%
CCC1=NNc2cccc3c(OC)ccc1c23 | nt | -3% | -13% | 10µM* | nt
Cc1ccccc1-n1sc2cc(F)ccc2c1=O | 6% | -14% | -52% | -27% | -92%
O=C(Nc1ccc(N2CCOCC2)nc1N1CCOCC1)c1cccc(C(F)(F)F)c1 | -6% | -11% | 58% | 7% | 4%
COc1ccccc1N1C(=O)CC(Sc2n[nH]c(-c3cccc(C)c3)n2)C1=O (stereo unspecified) | 15% | -6% | 16µM* | 0.63µM* | -17%
CC1=C(C)/C(=N\OS(=O)(=O)c2ccc(C)cc2)C=CC1=O | ? | 0% | -28% | 7.9µM* | 16µM*
CCN(CC)c1ccc(NC(=O)Nc2ccc(C(C)=O)cc2)cc1 | -5% | 3% | 0.28µM* | -1% | -6%
Nc1ncnc(Sc2ccccc2)c1[N+](=O)[O-] | -1% | 2% | -16% | 13µM* | -25%
Clc1nssc1=Nc1ccc(Br)cc1 | -25% | -5% | -31% | -18% | ?
COc1ccc(OC)c(N2C(=O)NC(=O)/C(=C\c3ccc([N+](=O)[O-])s3)C2=O)c1 | -28% | -2% | -40% | 11µM* | ?
CCCCN(C)CCNC(=O)C1CCN(c2nc3ccc(CC)cc3s2)CC1 | nt | 0% | nt | 0% | nt
COc1ccc(C2C3=C(CCCC3=O)Nc3ccc4ncccc4c32)cc1OC (stereo unspecified) | 28% | -4% | 17% | 20µM* | 8%
COc1ccc2c(c1)sc1ncc(C(=O)NCc3ccc(OC(C)C)cc3)c(=O)n12 | nt | -3% | nt | 8% | nt
NCCSC1CC(=O)N(c2ccc(Cl)c(Cl)c2)C1=O (stereo unspecified) | 38% | -2% | -38% | 63µM* | -56%
COC(=O)c1cc(NS(=O)(=O)c2ccc3c(c2)OCCO3)ccc1Cl | nt | 25% | nt | 1% | nt
CC1=C/C(=N\OS(=O)(=O)c2ccccc2)C(C)=CC1=O | ? | -10% | -11% | 45µM* | 35µM*
COc1cccc(C(=O)NCc2ccc3[nH]c(C)cc3c2)c1 | -26% | -1% | -1% | 40µM* | -4%
